Data: the supplement of paper PMC11732987, “Enantioselective OTUD7B fragment discovery through chemoproteomics screening and high-throughput optimisation” (Communications Chemistry, 2025)

Legend:
Assay in all cases: log2 ratio of Biotin-Ahx-Ub-VS probe labelling (fragment/DMSO); higher = less target engagement (more negative = stronger competition), active = hit call of the paper (q ≤ 0.05, log2 ratio ≤ -1)
Conditions in all cases: compound concentration: 200 uM; treatment time: 3 h
USP19 = biological target: T1, USP19 (UniProt O94966)
T1 sequence (whole entry): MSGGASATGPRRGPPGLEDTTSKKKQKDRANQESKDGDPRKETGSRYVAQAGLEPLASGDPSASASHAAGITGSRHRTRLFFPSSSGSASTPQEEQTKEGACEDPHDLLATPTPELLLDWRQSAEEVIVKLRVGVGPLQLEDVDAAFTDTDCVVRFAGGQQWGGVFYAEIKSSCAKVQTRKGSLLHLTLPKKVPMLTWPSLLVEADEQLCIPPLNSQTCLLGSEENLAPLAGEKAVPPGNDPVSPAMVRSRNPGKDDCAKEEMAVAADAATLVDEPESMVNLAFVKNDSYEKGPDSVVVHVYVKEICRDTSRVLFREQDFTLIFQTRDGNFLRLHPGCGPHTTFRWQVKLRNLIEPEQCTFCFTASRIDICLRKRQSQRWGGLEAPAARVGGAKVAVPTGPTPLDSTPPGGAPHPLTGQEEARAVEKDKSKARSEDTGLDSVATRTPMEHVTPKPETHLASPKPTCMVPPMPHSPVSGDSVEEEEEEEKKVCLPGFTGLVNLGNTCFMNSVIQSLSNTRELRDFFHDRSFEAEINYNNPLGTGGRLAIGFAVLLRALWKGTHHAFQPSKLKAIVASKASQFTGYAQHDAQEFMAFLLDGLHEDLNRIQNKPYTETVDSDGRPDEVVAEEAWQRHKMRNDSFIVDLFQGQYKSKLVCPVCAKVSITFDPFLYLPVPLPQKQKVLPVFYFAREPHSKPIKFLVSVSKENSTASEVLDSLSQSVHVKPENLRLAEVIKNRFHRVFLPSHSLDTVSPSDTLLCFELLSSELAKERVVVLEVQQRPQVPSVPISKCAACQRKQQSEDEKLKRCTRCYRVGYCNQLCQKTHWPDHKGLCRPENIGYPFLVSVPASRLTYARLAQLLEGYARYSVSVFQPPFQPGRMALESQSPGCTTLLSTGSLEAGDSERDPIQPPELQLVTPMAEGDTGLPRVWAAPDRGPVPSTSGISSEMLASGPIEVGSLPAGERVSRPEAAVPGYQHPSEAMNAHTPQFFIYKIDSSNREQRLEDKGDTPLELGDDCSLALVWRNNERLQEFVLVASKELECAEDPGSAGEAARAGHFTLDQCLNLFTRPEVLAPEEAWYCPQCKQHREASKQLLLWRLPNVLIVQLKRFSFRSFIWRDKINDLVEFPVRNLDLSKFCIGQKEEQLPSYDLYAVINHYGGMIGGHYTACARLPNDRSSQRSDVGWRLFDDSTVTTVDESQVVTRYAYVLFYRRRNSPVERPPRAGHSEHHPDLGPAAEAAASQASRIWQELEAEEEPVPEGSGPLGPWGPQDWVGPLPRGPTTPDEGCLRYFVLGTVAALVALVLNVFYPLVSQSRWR
Summary of the method: (§1)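 Fragment (200 µM) or vehicle was incubated for 3 h with triplicate HEK293T lysate samples of 495 µg, which were then treated with Biotin-Ahx-Ub-VS at 0.5 µM final for 1 h. Labelled DUBs were enriched on NeutrAvidin, digested with LysC and trypsin, and analysed by diaPASEF LC-MS/MS. Values are average log2 fragment/vehicle ratios from an unpaired t-test on global-median-normalised Spectronaut label-free quantities, using proteins with ≥2 unique peptides.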

USP24 = USP24 (UniProt Q9UPU5)
Summary of the method: as §1

USP25 = biological target: T2, USP25 (UniProt Q9UHP3)
T2 sequence (whole entry): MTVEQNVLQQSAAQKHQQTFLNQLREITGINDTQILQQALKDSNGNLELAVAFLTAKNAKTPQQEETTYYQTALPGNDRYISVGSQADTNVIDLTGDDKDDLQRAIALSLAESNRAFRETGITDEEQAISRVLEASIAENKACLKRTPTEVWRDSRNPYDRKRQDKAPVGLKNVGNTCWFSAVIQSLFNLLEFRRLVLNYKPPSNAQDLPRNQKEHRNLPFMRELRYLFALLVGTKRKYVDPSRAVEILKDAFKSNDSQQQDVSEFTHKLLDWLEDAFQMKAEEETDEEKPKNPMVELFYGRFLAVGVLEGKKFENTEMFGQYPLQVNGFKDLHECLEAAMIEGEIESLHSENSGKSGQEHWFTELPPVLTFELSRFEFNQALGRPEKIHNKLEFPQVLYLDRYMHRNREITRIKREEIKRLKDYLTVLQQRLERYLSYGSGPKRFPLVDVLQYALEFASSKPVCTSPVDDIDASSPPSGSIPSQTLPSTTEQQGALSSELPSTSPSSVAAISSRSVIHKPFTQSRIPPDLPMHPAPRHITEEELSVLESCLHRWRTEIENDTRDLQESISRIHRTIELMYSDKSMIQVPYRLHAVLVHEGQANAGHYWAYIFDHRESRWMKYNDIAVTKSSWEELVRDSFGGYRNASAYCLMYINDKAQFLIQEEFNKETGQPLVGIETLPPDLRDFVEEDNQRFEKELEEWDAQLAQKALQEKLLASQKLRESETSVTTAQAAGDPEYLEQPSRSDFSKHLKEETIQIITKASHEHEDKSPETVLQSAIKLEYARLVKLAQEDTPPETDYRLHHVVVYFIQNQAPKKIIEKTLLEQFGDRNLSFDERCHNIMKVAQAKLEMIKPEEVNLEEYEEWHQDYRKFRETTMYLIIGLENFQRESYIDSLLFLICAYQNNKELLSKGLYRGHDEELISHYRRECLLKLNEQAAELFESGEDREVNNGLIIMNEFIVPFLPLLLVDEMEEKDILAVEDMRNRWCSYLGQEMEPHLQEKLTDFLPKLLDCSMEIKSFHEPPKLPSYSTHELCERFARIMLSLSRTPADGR
Summary of the method: as §1

USP28 = biological target: T3, USP28 (UniProt Q96RU2)
T3 sequence (whole entry): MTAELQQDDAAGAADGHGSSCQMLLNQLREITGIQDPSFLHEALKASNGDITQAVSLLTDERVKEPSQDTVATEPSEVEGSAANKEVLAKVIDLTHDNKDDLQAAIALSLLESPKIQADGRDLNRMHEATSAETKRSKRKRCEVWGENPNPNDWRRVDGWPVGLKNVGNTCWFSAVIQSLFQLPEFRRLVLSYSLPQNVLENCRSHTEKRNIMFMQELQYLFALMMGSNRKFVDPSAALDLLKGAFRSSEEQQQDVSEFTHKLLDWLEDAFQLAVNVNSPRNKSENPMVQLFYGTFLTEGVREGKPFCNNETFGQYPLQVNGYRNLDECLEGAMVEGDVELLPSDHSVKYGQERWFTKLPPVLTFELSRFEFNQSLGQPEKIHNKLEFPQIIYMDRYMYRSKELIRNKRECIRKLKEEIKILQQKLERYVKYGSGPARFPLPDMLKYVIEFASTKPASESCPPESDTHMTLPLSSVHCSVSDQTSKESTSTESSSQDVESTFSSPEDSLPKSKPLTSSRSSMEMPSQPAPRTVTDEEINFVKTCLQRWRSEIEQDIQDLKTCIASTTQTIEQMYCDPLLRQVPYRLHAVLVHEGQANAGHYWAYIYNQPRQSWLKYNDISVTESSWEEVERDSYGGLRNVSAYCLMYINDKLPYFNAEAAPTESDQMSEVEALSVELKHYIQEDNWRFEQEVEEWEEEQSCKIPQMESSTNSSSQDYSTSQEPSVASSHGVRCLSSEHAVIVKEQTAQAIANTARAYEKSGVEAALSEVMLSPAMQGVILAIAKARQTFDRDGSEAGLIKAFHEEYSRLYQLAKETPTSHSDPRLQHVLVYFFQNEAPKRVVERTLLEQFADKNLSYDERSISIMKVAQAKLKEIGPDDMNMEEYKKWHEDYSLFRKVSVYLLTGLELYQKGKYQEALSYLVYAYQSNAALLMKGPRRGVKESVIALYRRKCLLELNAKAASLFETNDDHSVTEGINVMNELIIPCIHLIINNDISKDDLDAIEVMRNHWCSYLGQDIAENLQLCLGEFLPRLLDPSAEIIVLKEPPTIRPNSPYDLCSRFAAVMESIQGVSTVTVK
Summary of the method: as §1

Measured: log2 ratio of Biotin-Ahx-Ub-VS probe labelling

USP24, sequence (Q9UPU5 whole entry): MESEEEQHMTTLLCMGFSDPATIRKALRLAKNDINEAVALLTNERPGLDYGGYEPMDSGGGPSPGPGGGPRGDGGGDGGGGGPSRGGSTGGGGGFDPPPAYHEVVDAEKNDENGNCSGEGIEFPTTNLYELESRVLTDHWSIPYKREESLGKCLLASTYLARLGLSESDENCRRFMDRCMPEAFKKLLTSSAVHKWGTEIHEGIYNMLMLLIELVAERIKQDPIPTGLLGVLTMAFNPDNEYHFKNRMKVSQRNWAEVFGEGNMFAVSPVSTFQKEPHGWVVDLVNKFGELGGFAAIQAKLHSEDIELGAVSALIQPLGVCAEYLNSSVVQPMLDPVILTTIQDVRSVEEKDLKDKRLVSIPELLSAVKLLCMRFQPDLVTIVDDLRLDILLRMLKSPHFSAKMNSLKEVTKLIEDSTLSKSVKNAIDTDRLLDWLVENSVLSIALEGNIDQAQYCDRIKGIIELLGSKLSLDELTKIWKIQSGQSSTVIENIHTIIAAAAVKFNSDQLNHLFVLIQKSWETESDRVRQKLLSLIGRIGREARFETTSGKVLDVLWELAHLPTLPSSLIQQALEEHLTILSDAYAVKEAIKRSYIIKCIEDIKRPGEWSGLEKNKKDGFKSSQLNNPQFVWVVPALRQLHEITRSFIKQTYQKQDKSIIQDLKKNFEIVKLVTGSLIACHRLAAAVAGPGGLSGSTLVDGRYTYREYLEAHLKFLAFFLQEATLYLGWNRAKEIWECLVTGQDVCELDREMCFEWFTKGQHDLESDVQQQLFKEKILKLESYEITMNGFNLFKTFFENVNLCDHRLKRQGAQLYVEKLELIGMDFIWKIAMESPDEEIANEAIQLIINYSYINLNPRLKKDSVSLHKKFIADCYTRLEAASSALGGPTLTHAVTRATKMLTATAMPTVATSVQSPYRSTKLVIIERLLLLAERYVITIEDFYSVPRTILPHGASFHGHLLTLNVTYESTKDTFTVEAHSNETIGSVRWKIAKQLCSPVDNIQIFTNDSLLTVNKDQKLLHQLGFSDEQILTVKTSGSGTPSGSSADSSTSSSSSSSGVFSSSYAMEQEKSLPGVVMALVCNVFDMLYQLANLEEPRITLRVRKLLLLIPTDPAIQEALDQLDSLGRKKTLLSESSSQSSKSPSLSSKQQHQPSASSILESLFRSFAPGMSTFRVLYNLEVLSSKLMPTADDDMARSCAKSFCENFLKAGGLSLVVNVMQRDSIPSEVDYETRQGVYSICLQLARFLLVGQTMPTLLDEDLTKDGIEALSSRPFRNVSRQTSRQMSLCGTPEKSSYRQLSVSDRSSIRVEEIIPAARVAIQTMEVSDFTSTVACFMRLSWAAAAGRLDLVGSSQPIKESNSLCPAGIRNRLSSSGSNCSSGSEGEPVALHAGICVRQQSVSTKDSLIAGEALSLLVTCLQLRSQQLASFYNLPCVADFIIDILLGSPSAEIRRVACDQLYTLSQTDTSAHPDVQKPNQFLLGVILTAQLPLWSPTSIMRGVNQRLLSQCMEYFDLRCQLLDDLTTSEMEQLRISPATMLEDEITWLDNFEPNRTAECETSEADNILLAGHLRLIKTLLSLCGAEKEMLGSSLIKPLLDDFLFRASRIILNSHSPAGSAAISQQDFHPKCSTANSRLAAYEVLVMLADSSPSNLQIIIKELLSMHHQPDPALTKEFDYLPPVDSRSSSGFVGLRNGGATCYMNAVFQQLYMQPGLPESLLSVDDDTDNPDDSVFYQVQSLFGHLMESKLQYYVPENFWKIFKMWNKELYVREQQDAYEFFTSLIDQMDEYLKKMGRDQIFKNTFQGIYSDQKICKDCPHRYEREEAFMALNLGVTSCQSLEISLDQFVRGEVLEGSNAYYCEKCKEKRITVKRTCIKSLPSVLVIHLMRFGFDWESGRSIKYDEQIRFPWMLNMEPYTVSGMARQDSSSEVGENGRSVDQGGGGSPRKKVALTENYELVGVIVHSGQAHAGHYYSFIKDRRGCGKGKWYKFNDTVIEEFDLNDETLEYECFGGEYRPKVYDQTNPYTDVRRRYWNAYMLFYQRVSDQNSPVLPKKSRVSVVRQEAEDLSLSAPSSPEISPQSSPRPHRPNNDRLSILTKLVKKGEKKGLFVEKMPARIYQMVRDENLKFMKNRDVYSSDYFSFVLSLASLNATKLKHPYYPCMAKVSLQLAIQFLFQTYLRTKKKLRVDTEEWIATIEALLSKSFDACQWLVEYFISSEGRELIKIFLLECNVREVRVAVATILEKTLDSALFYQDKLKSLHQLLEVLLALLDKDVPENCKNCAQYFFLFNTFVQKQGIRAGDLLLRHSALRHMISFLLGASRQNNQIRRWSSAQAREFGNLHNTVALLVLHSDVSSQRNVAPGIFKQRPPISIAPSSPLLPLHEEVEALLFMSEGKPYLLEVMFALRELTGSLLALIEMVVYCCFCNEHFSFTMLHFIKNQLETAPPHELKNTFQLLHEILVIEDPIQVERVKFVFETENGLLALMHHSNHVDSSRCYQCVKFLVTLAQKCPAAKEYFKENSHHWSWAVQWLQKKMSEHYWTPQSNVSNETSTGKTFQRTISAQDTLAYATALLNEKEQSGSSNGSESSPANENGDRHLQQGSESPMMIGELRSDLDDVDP

O=C(CCl)N1CCC(C(=O)N2CCCC2)CC1
inactive: USP19 -0.228 | USP24 -0.075 | USP25 -0.128 | USP28 -0.299
